Experimental data as given in PubChem BioAssay (EPA / NIEHS).
Records with an inconclusive call do not appear. The source made the active and inactive calls. How the source made its calls: active means hit-call score of the fitted dose curve at least 0.9, where 1 is the maximum; inconclusive means response in the unintended direction; inactive means score below 0.9.

These molecules were tested against Glucocorticoid receptor (Homo sapiens) (UniProt P04150) (assay: ATG_GR_TRANS: Attagene TRANS-FACTORIAL HepG2 Assay for human Glucocorticoid Receptor (GR) (AID 2282978;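 further: activators score as hits since higher reporter transcript over DMSO is fitted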)). Conditions: HepG2 Attagene TRANS GR reporter, mRNA transcription.
Procedure, shortened: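 Exogenous NR-GAL4 fusion activity was assessed through induced GAL4-UAS reporter transcripts in transfected human HepG2 cells, quantified after 24 h by RT-PCR and fluorescent capillary electrophoresis with DMSO as baseline.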

Chain of Glucocorticoid receptor (Homo sapiens) (P04150 whole entry, looked up, the tested form may be a part): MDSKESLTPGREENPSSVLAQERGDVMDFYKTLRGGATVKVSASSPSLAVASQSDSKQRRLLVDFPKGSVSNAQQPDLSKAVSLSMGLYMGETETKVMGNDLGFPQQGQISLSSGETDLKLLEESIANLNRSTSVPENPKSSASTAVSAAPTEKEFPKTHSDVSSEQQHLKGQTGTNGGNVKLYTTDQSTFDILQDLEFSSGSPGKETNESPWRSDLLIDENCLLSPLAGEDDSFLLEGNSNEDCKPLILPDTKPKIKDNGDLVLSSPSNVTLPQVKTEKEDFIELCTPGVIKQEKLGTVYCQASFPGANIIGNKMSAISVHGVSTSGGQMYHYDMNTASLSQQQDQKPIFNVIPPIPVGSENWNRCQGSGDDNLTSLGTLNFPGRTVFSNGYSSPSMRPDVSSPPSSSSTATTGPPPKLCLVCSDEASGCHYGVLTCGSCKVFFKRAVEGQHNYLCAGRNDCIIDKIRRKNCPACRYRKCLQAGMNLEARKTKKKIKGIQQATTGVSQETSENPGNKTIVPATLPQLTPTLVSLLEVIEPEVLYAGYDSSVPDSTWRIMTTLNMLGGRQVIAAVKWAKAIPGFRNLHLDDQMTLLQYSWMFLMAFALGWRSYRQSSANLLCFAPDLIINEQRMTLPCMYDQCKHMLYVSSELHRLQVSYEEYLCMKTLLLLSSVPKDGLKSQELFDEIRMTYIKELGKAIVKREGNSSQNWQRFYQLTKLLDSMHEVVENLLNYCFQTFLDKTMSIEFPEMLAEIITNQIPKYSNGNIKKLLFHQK

outcome, inactive:
O=[N+]([O-])c1ccc(CO)cc1
NC(=O)C1CO1 (stereo not given)
CCCCC(CC)COCC1CO1 (stereo not given)
c1cc(C(c2ccc(OCC3CO3)cc2)C(c2ccc(OCC3CO3)cc2)c2ccc(OCC3CO3)cc2)ccc1OCC1CO1 (stereo not given)
CC(=O)C=CC1C(C)=CCC(C)C1(C)C (stereo not given)
c1ccc2c(c1)ccc1ncccc12
O=C1CCCC1
C=C(C)[C@@H]1CCC2=CCC[C@@H](C)[C@]2(C)C1
COC(=O)c1cc(Cl)ccc1[N+](=O)[O-]
CC(C)C(=O)C(C)C
CNC(=S)N(C)C
CCCCC(CC)COC(=O)c1ccccc1 (stereo not given)
CCCCCCCCC(=O)OCC
CCCCCCCCCCCSCC(=O)O
C=C(C)C(=O)OCCOc1ccccc1
Cc1ccc(C(C)c2ccc(C)c(C)c2)cc1C
CC(=O)Nc1nnc(S(N)(=O)=O)s1
OC1CCCCCCCCCCC1
CCC(CC)C(=O)O
CO[Si](CCC1CCC2OC2C1)(OC)OC (stereo not given)
CC1=NC(C)OC1C (stereo not given)
N=c1ccn2c(n1)O[C@H]1[C@H](O)[C@@H](CO)O[C@H]12
CCc1nccnc1C
OCCCS
FC(F)(F)C(=NOCC1OCCO1)c1ccc(Cl)cc1
NC(CO)(CO)CO
Cc1cc(C)c(C(=O)O)c(C)c1
O=C1CCCCCCCCCCC(=O)OCCO1
CCOC(=O)c1ccc(N(C)C)cc1
C=C1C2CCC(C2)C1(C)C (stereo not given)
